Assay results from PubChem BioAssay.
“And” between values parts separate entries of the source, which are not always exact repeats. Equal values may be shown once. The source made the active and inactive calls.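 How the source made its calls, unless noted: active means thallium flux through the channel raised or lowered by more than 3 SD from vehicle-only wells, actives on both sides; inactive means the rest.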

How the values were obtained:
[1] = stimulators of nuclear beta-catenin in C2C12, primary screen, imaging, WNT3A-conditioned medium, mouse C2C12, NPC library (AID 1117326; in the data active means nuclear beta-catenin stimulation mostly above about 4.2%, no sharp cut-off; inactive means mostly below about 10%); conditions: stronger effect = higher value
[2] = stimulators of insulin release from INS-1E, primary screen, cell-based, 5 mM glucose, NPC library (AID 1117329;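 active means compound raises insulin release from rat beta cells at 5 mM glucose, no numeric limit stated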); conditions: rat INS-1E insulin secretion, at 10 µM, stronger effect = higher value
[3] = growth inhibition of GSK3B-pretreated HCT116 cells – cell-based, CellTiter-Glo, 0.2 to 20 µM (AID 1117336;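 active means compounds lowering colon cancer cell viability after pretreatment blocking the GSK3B kinase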); conditions: HCT116 viability after GSK3B inhibitor, at 20 µM, stronger effect = higher value
[4] = inhibition of endothelial tube formation, primary screen, imaging, VEGF stimulated, CD31 staining, tube area, NPC library (AID 1117340;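 active means compound that reduces growth-factor-driven endothelial tube area in a mixed cell culture, no cutoff stated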); conditions: VEGF-stimulated ADSC/ECFC co-culture, at 10 µM, stronger effect = higher value
[5] = glucagon-like peptide 1 release enhancers, primary assay, NCI-H716 cell line, NPC library (AID 1117341;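 active means compound raises GLP1 secretion from the human gut endocrine cells, with no numeric limit stated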); conditions: NCI-H716 cells, at 10 µM, stronger effect = higher value
[6] = HCT116 colon cancer cell growth inhibition, primary screen, CellTiter-Glo luminescence, NPC library (AID 1117342;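 active means compounds that lower survival of HCT116 colon cancer cells in the luminescence readout, no numeric limit stated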); conditions: at 20 µM (top of the series)
[7] = CellTiter-Glo luminescent readout of SW480 viability loss, NPC library primary (AID 1117343;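 active means compounds that lower viability of the colon cancer cells in the luminescence readout, with no numeric limit stated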); conditions: CellTiter-Glo luminescence; at 20 µM (top of the series)
[8] = decreased DLD-1 cellular survival, CellTiter-Glo luminescent readout, NPC compound collection, primary HTS (AID 1117346;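 active means compounds that lower survival of DLD-1 colon cancer cells in the luminescence readout, no cutoff given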); conditions: DLD-1 viability, CellTiter-Glo luminescence; at 20 µM (top of the series)
[9] = molecular target: 6-phosphogluconate dehydrogenase, decarboxylating (Homo sapiens) (UniProt P52209); assay: 6PGD enzyme inhibitors, primary screen, biochemical, human, recombinant enzyme, NADPH absorbance (AID 1159550;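 active means at least 20% inhibition of 6-phosphogluconate dehydrogenase activity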); conditions: recombinant 6PGD, NADPH absorbance 341 nm; at 10 µM; stronger effect = higher value
Chain of 6-phosphogluconate dehydrogenase, decarboxylating (Homo sapiens) (P52209 whole entry, looked up): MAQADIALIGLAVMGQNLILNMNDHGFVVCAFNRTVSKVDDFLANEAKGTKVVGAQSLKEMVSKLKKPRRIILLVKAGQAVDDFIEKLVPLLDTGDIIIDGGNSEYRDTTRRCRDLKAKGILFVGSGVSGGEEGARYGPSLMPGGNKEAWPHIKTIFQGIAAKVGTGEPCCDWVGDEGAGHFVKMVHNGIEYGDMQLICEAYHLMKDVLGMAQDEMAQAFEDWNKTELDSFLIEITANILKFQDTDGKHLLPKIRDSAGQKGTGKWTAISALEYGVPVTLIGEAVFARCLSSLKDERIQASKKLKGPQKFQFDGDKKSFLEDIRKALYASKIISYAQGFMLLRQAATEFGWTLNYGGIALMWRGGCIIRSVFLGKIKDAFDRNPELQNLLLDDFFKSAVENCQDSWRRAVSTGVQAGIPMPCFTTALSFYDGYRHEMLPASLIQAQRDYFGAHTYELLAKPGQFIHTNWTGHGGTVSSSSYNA

[10] = differential killing of epithelial or mesenchymal cells, primary screen, imaging, PC-3E GFP, TEM4-18 mCherry, co-culture (AID 1345086;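 active means compounds killing one labelled cell type while sparing the other, by normalised counts and ratio limits, not self-fluorescent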;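 on all read-outs here: cells exposed to compound for 72 h before imaging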;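 on red/green cell ratio (normalised): normalised mesenchymal count divided by normalised epithelial count so high means epithelial killing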); conditions: imaging cell counts, at 1 µM; for red/green cell ratio (normalised): actives lie on both sides, counts scaled to control wells, 1 = unselective
[11] = survival rescue of mitochondrial mutant cells in low glucose, primary screen, MELAS cybrids, Rieske KO mouse fibroblasts, CellTiter-Glo (AID 1508586;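 active means mean z-score across replicates of 1.96 or higher in either the MELAS or the Rieske mutant cell line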;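 further: z relative to plate mean and SD of compound and empty wells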)
[12] = system: F380Y; assay: modulators of BK channel variants, profiling panel, selectivity assay, cell-based, U2OS BacMam, thallium flux, beta subunits (AID 1259406); conditions: at 30 µM;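 further: initial slope of Thallos dye fluorescence rise after thallium is added; log ratio against the mean of 0.3% DMSO vehicle wells on the same plate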
[13] = system: F380Y/beta1; assay: as above; conditions: at 30 µM
[14] = system: F380Y/beta2Delta; assay: as above; conditions: at 30 µM
[15] = system: F380Y/beta4; assay: as above; conditions: at 30 µM
[16] = molecular target: Calcium-activated potassium channel subunit alpha-1 (Homo sapiens) + Leucine-rich repeat-containing protein 26 (Homo sapiens) (UniProt Q12791+Q2I0M4); assay: as above; conditions: F380Y/Slo1WT/gamma1, at 30 µM
Chain of Calcium-activated potassium channel subunit alpha-1 (Homo sapiens) + Leucine-rich repeat-containing protein 26 (Homo sapiens) (Q2I0M4 whole entry, looked up, one chain of several): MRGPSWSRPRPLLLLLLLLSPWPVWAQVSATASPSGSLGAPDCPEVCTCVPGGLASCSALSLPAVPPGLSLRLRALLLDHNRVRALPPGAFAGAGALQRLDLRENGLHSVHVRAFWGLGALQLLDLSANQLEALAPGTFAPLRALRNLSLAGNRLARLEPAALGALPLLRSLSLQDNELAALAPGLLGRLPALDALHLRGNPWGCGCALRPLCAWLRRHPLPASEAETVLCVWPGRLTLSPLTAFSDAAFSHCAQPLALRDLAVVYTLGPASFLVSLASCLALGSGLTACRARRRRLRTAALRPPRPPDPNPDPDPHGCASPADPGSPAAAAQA

[17] = system: R275C; assay: as above; conditions: at 30 µM
[18] = system: R275C/beta1; assay: as above; conditions: at 30 µM
[19] = sensitizers of A549 cells to miR-34 induction, primary screen, imaging, A549 dox-inducible miR-34, nuclei and caspase counts (AID 1347080); conditions: A549 miR-34 inducible, Hoechst nuclei count, 48 h
[20] = ovarian cancer cell viability with rucaparib, profiling panel, oncology-focused library, rucaparib conditional (AID 1508598;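 active means normalized viability below 100% at a tested concentration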); conditions: patient-derived ovarian cancer cells, CellTiter-Glo viability, 144 h, stronger effect = lower value
[21] = measured here: epithelial PC-3E GFP cell survival
[22] = measured here: mesenchymal TEM4-18 mCherry cell survival
[23] = MELAS cybrid survival, CellTiter-Glo 48 h, stronger effect = higher value
[24] = Rieske KO mouse fibroblast survival, CellTiter-Glo 72 h

O=C(C1CCCCC1)N1CC(=O)N2CCc3ccccc3C2C1 (centres undefined)
0.96: normalised cell number [10, 21]
1.42: normalised cell number [10, 22]
-0.176 and 0.00765 and 0.589: z-score [11, 24]
inactive: nuclear beta-catenin stimulation ([1]; at 10 µM) -0.4% | insulin secretion stimulation [2] 2.5% | viability decrease [3] -3.8% | tube area decrease [4] -2.6% | GLP1 secretion stimulation [5] -2.7% | inhibition of viability [6] -11.5% | viability decrease (inhibition) [7] 19.5% | viability decrease (inhibition) [8] -16.7% | inhibition [9] -0.949% | red/green cell ratio (normalised) [10] 1.48 | z-score [11, 23] -0.396 and 0.0285 and 0.65 | log fold change Tl+ flux [12] 0.0282 | log fold change Tl+ flux [13] 0.027 | log fold change Tl+ flux [14] 0.0335 | log fold change Tl+ flux [15] 0.0341 | log fold change Tl+ flux [16] -0.00263 | log fold change Tl+ flux [17] -0.0164 | log fold change Tl+ flux [18] 0.0419
-1.1%: nuclear beta-catenin stimulation ([1]; stimulation, at 2 µM)

N[C@@H](Cc1cc(I)c(Oc2cc(I)c(O)c(I)c2)c(I)c1)C(=O)O
1.02: normalised cell number [10, 22]
0.96: normalised cell number [10, 21]
inactive: nuclear beta-catenin stimulation ([1]; at 10 µM) -0.2% | insulin secretion stimulation [2] 1.4% | viability decrease [3] 24.1% | tube area decrease [4] 5.6% | GLP1 secretion stimulation [5] 0.1% | inhibition of viability [6] 36.7% | viability decrease (inhibition) [7] 26% | viability decrease (inhibition) [8] -2% | inhibition [9] 12.1% | red/green cell ratio (normalised) [10] 1.06 | z-score [11, 23] -0.661 and -0.549 | log fold change Tl+ flux [12] -0.00167 | log fold change Tl+ flux [16] 0.0246 | log fold change Tl+ flux [17] 0.00175 | log fold change Tl+ flux [18] 0.0456
-1.8%: nuclear beta-catenin stimulation ([1]; stimulation, at 2 µM)
active: log fold change Tl+ flux [13] 0.13 | log fold change Tl+ flux [14] 0.163 | log fold change Tl+ flux [15] 0.107
-0.144 and -1.61: z-score [11, 24]

CC1Cc2ccccc2N1NC(=O)c1ccc(Cl)c(S(N)(=O)=O)c1 (centres undefined)
inactive: nuclear beta-catenin stimulation ([1]; at 10 µM) 1% | insulin secretion stimulation [2] -0.1% | viability decrease [3] -7.2% | tube area decrease [4] 2.8% | GLP1 secretion stimulation [5] 4.6% | inhibition of viability [6] -2.13% | viability decrease (inhibition) [7] -2.3% | viability decrease (inhibition) [8] 3.8% | inhibition [9] 0.53% | red/green cell ratio (normalised) [10] 1.37 | z-score [11, 23] -0.244 and 0.521 and 0.421 | log fold change Tl+ flux [12] 0.00177 | log fold change Tl+ flux [13] 0.039 | log fold change Tl+ flux [14] 0.049 | log fold change Tl+ flux [15] 0.0552 | log fold change Tl+ flux [16] -0.0185 | log fold change Tl+ flux [17] 0.0209 | log fold change Tl+ flux [18] 0.0126
1.01: normalised cell number [10, 21]
0.75 and 0.194 and 0.772: z-score [11, 24]
1.38: normalised cell number [10, 22]
6%: nuclear beta-catenin stimulation ([1]; stimulation, at 2 µM)

CCCc1cc(=O)[nH]c(=S)[nH]1
1.05: normalised cell number [10, 21]
1.32: normalised cell number [10, 22]
1.49 and 1.36 and 2.91: fold change ([19]; measured here: relative caspase fold change +Dox/-Dox)
inactive: nuclear beta-catenin stimulation ([1]; at 10 µM) 0.6% | insulin secretion stimulation [2] -0.9% | viability decrease [3] -14.4% | tube area decrease [4] 8.2% | GLP1 secretion stimulation [5] -0.8% | inhibition of viability [6] -19.2% | viability decrease (inhibition) [7] -1.9% | viability decrease (inhibition) [8] -28.7% | inhibition [9] -7.2% | red/green cell ratio (normalised) [10] 1.26 | z-score [11, 23] -0.276 and 0.0359 | log fold change Tl+ flux [12] 0.00762 | log fold change Tl+ flux [14] -0.0326 | log fold change Tl+ flux [15] 0.0238 | log fold change Tl+ flux [16] 0.00637 | log fold change Tl+ flux [17] -0.0214 | log fold change Tl+ flux [18] -0.00439
active: log fold change Tl+ flux [13] -0.132
0.8%: nuclear beta-catenin stimulation ([1]; stimulation, at 2 µM)
10600 and 9200 and 7970: cell count ([19]; measured here: total cells with miR-34 induction, stronger effect = lower value)
0.644 and -0.188: z-score [11, 24]

O=C(O)c1cc(=O)c2c(OCC(O)COc3cccc4oc(C(=O)O)cc(=O)c34)cccc2o1
0.522 and -0.245: z-score [11, 24]
1.3%: nuclear beta-catenin stimulation ([1]; stimulation, at 2 µM)
1.63: normalised cell number [10, 22]
inactive: nuclear beta-catenin stimulation ([1]; at 10 µM) -1.8% | insulin secretion stimulation [2] 1.6% | viability decrease [3] -32.8% | tube area decrease [4] -2.5% | GLP1 secretion stimulation [5] -0.5% | inhibition of viability [6] 2.4% | viability decrease (inhibition) [7] 19.3% | viability decrease (inhibition) [8] -7.8% | inhibition [9] 10.5% | red/green cell ratio (normalised) [10] 1.26 | z-score [11, 23] 0.0651 and -0.552 | log fold change Tl+ flux [12] -0.0252 | log fold change Tl+ flux [13] -0.0414 | log fold change Tl+ flux [14] -0.0103 | log fold change Tl+ flux [15] -0.0657 | log fold change Tl+ flux [16] -0.0248 | log fold change Tl+ flux [17] -0.0035 | log fold change Tl+ flux [18] -0.0241
1.29: normalised cell number [10, 21]

NNC(=O)c1ccncc1
-1.2%: nuclear beta-catenin stimulation ([1]; stimulation, at 2 µM)
1.01: normalised cell number [10, 21]
0.295 and -0.273 and 1.51: z-score [11, 24]
1.19: normalised cell number [10, 22]
inactive: nuclear beta-catenin stimulation ([1]; at 10 µM) -1.9% | insulin secretion stimulation [2] -0.1% | viability decrease [3] -2.7% | tube area decrease [4] -10.4% | GLP1 secretion stimulation [5] 0.3% | inhibition of viability [6] 9.9% | viability decrease (inhibition) [7] 10.1% | viability decrease (inhibition) [8] 6.5% | inhibition [9] 6.29% | red/green cell ratio (normalised) [10] 1.18 | z-score [11, 23] -0.127 and -0.162 and -0.645 | log fold change Tl+ flux [12] 0.00909 | log fold change Tl+ flux [13] 0.0138 | log fold change Tl+ flux [14] 0.00988 | log fold change Tl+ flux [15] 0.0513 | log fold change Tl+ flux [16] 0.0222 | log fold change Tl+ flux [17] 0.00765 | log fold change Tl+ flux [18] -0.00353

O=c1[nH]cnc2[nH]ncc12
1.06: normalised cell number [10, 21]
1%: nuclear beta-catenin stimulation ([1]; stimulation, at 2 µM)
-0.183 and 0.499 and -0.321: z-score [11, 24]
active: viability ([20]; at 0.00488 µM, OCI-P5x cells, with rucaparib 20 µM, 100% = cells with rucaparib alone) 98.6%
inactive: nuclear beta-catenin stimulation ([1]; at 10 µM) -0.8% | insulin secretion stimulation [2] -2.4% | viability decrease [3] 3.7% | tube area decrease [4] -6.1% | GLP1 secretion stimulation [5] 0.1% | inhibition of viability [6] 2.7% | viability decrease (inhibition) [7] 25% | viability decrease (inhibition) [8] -0.95% | inhibition [9] 10.8% | red/green cell ratio (normalised) [10] 1.08 | z-score [11, 23] 0.356 and -0.148 and 0.116 | viability ([20]; at 0.000305 µM, OCI-C5x cells, with rucaparib 10 µM, 100% = cells with rucaparib alone) 116% | viability ([20]; at 0.000305 µM, OCI-C5x cells, without rucaparib) 122% | viability ([20]; at 0.000305 µM, OCI-P5x cells, with rucaparib 20 µM, 100% = cells with rucaparib alone) 106% | viability ([20]; at 0.000305 µM, OCI-P5x cells, without rucaparib) 127% | viability ([20]; at 0.00122 µM, OCI-C5x cells, with rucaparib 10 µM, 100% = cells with rucaparib alone) 124% | viability ([20]; at 0.00122 µM, OCI-C5x cells, without rucaparib) 130% | viability ([20]; at 0.00122 µM, OCI-P5x cells, with rucaparib 20 µM, 100% = cells with rucaparib alone) 105% | viability ([20]; at 0.00122 µM, OCI-P5x cells, without rucaparib) 118% | viability ([20]; at 0.00488 µM, OCI-C5x cells, with rucaparib 10 µM, 100% = cells with rucaparib alone) 118% | viability ([20]; at 0.00488 µM, OCI-C5x cells, without rucaparib) 125% | viability ([20]; at 0.00488 µM, OCI-P5x cells, without rucaparib) 111% | viability ([20]; at 0.0195 µM, OCI-C5x cells, with rucaparib 10 µM, 100% = cells with rucaparib alone) 114% | viability ([20]; at 0.0195 µM, OCI-C5x cells, without rucaparib) 121% | viability ([20]; at 0.0195 µM, OCI-P5x cells, with rucaparib 20 µM, 100% = cells with rucaparib alone) 104%
1.15: normalised cell number [10, 22]
